Some test systems named below: DU-145 prostate; K-562 leukemia; MALME-3M melanoma; MDA-MB-231 breast; RXF 393 renal; SF-268 CNS; SF-295 CNS; SF-539 CNS; UACC-257 melanoma; M14 melanoma.
What all share (test): NCI-60 one-dose screen, 48 h (100 = growth as untreated, 0 = no growth, -100 = all killed)
What all share (conditions): 10 µM unless noted

This note sets out measurements from PubChem BioAssay (NCI).

Compounds without any hit were thinned out: in the full panel of roughly 83,000, 20% have a hit.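 Note: values are percent growth. 100 is the growth of untreated cells, values between 100 and 0 indicate rising inhibition; between -100 and 0 indicates cell death.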 Unmarked numbers belong to inactive results. Calls of active or inactive are those of the source. Rule for the calls: active = growth percent below 10; inactive = the rest.

Regarding `O=C1Nc2cc(-c3ccc(NC(=O)C4CC4)cc3)ccc2/C1=C/c1ccc[nH]1`, the growth is 105% with DU-145 prostate; 98.4% with K-562 leukemia; 98.5% with MALME-3M melanoma; 99.5% with MDA-MB-231 breast; 108% in the assay with RXF 393 renal; 104% in the assay with SF-268 CNS. The growth was 101% with SF-295 CNS, 90.7% with SF-539 CNS, 116% in the assay on UACC-257 melanoma and 99.3% in the assay on M14 melanoma.
Regarding `CCNC(=O)Oc1ccc(/C(=C(\C)c2ccccc2)c2ccc(OCCN(CC)CC)cc2)cc1`, the growth in the assay with DU-145 prostate is 95.4%; in the assay on K-562 leukemia, 18.9%; in the assay on MALME-3M melanoma it was 81.1%; in the assay with MDA-MB-231 breast, 87.2%; with RXF 393 renal, 70.6%; in the assay with SF-268 CNS, 80.1%. Besides, the growth with SF-295 CNS is 43.5%; in the assay on SF-539 CNS it was 60.9%; with UACC-257 melanoma it was -0.741% (active); with M14 melanoma, 39.7%.
Take `COC(=O)C1=C(C(=O)ON)[C@@H]2C=C[C@@]1([C@@H](Cc1ccccc1)Nc1ccccc1)O2`: the growth was 80% in the assay with DU-145 prostate; -9.92% (active) in the assay on K-562 leukemia; -68.8% (active) with MALME-3M melanoma; 106% in the assay with MDA-MB-231 breast; 91.1% in the assay on RXF 393 renal; 93.9% in the assay with SF-268 CNS. Besides, the growth in the assay with SF-295 CNS was 105%; with SF-539 CNS, 93.8%; in the assay on UACC-257 melanoma it was 94.8%; in the assay with M14 melanoma, 95.3%.
Consider `Cn1nc(CC#N)c2c(=N)n(N)cnc21`, for which the growth with DU-145 prostate was 106%; in the assay with K-562 leukemia it was 103%; with MALME-3M melanoma, 118%; in the assay on MDA-MB-231 breast it was 96.7%; with RXF 393 renal, 112%; in the assay with SF-268 CNS, 101%. Moreover, the growth in the assay with SF-295 CNS is 95%; with SF-539 CNS it was 108%; with UACC-257 melanoma it was 111%; in the assay on M14 melanoma, 110%.
Turning to `COc1cc(-c2n/c(=C\c3c(O)[nH]c4ccc(Cl)cc34)cc3c2=Nc2ccccc2-3)ccc1F`, the growth was -36.4% (active) in the assay on DU-145 prostate; 13.4% in the assay with K-562 leukemia; -66.4% (active) in the assay on MALME-3M melanoma; -7.94% (active) with MDA-MB-231 breast; -78.7% (active) with RXF 393 renal; -40.1% (active) in the assay with SF-268 CNS. Moreover, the growth in the assay with SF-295 CNS is 43.1%; with SF-539 CNS, 54.6%; in the assay with UACC-257 melanoma, 58.1%; in the assay on M14 melanoma it was 14%.
On to `Cc1cc(C)c(S(=O)(=O)Oc2ccccc2[N+](=O)[O-])c(C)c1`, for which the growth in the assay on DU-145 prostate is 15.7%; in the assay on K-562 leukemia it was 22.1%; with MALME-3M melanoma, 21%; in the assay on MDA-MB-231 breast it was 33.2%; with RXF 393 renal it was 4.44% (active); in the assay with SF-268 CNS, 37.2%. In addition, the growth is -7.8% (active) with SF-295 CNS, -8.46% (active) in the assay on SF-539 CNS, 32.4% with UACC-257 melanoma and 14.2% in the assay on M14 melanoma.
`C=C1C(=O)O[C@H]2[C@H]1CC/C(COC(=O)NCc1c[nH]c3ccc(Br)cc13)=C\CC[C@@]1(C)O[C@@H]21`: the growth in the assay on DU-145 prostate is -88.6% (active); in the assay with K-562 leukemia it was 0.98% (active); with MALME-3M melanoma, -45.4% (active); in the assay with MDA-MB-231 breast, -52.7% (active); in the assay with RXF 393 renal, -87.7% (active); in the assay with SF-268 CNS, 3.85% (active). Moreover, the growth is 60.9% in the assay on SF-295 CNS, -36.9% (active) in the assay with SF-539 CNS, -39.6% (active) in the assay with UACC-257 melanoma and -40.8% (active) in the assay with M14 melanoma.
With `CCCCOc1ccc(/C=N/Nc2cc(C)nc3ccc(Br)cc23)cc1`, the growth in the assay with DU-145 prostate was 16.4%; with K-562 leukemia it was -2.5% (active); with MALME-3M melanoma it was -66.9% (active); in the assay on MDA-MB-231 breast, 48.5%; with RXF 393 renal, -72% (active); in the assay with SF-268 CNS, 88.3%. In addition, the growth is -80.3% (active) with SF-295 CNS, -79.3% (active) in the assay with SF-539 CNS, 96.3% in the assay on UACC-257 melanoma and 4.9% (active) with M14 melanoma.
As to `CCOC(=O)Oc1c(OC)cc(C(=O)c2ccc(OC)c(O)c2OC)cc1OC`, the growth in the assay with DU-145 prostate is 13.8%; in the assay with K-562 leukemia it was 10.8%; with MALME-3M melanoma, 49.1%; in the assay on MDA-MB-231 breast, 30.8%; in the assay with RXF 393 renal, -10.1% (active); with SF-268 CNS, 48.7%. The growth is 22.6% in the assay with SF-295 CNS, -15.7% (active) in the assay with SF-539 CNS, 47.3% with UACC-257 melanoma and -9.21% (active) with M14 melanoma.
As for `Nc1ccccc1NC(=O)c1ccc(-n2nc(-c3ccccc3)c3ccccc32)cc1`, the growth in the assay with DU-145 prostate is 87.2%; in the assay on K-562 leukemia, 43.7%; with MALME-3M melanoma, 68.9%; with MDA-MB-231 breast it was 42.9%; in the assay with RXF 393 renal, 88.7%; with SF-268 CNS, 68.2%. The growth was 90.7% with SF-295 CNS, 48.8% in the assay on SF-539 CNS, 86.2% in the assay on UACC-257 melanoma and 88.9% in the assay on M14 melanoma.
On to `CCCCCN1C=C/C(=C\C(=O)N(C)c2ccccc2Br)c2ccccc21`, for which the growth in the assay on DU-145 prostate was 109%; in the assay on K-562 leukemia, 74.6%; with MALME-3M melanoma it was 91%; with MDA-MB-231 breast it was 97.6%; in the assay on RXF 393 renal it was 101%; in the assay on SF-268 CNS it was 96.4%. Further, the growth was 95.1% with SF-295 CNS, 99.6% with SF-539 CNS, 93% with UACC-257 melanoma and 104% in the assay on M14 melanoma.
Consider `C=C1C(=O)O[C@H]2[C@H]1CC/C(CNC(=O)/C=C/c1cccc(OC)c1)=C\CC[C@@]1(C)O[C@@H]21`, for which the growth was 13.2% with DU-145 prostate; 3.75% (active) in the assay on K-562 leukemia; -45% (active) in the assay on MALME-3M melanoma; 7.34% (active) in the assay on MDA-MB-231 breast; -80.5% (active) with RXF 393 renal; 48.4% in the assay with SF-268 CNS. Moreover, the growth with SF-295 CNS was 71.8%; in the assay on SF-539 CNS it was -70.5% (active); with UACC-257 melanoma, -6.14% (active); with M14 melanoma it was -36.8% (active).
Regarding `O=C(CCN1CCCC1)Nc1ccc2c(NCCCCc3ccccc3)c3ccccc3nc2c1`, the growth in the assay on DU-145 prostate was -61.8% (active); in the assay on K-562 leukemia, -31.2% (active); with MALME-3M melanoma it was -88.7% (active); in the assay with MDA-MB-231 breast it was -74.9% (active); in the assay with RXF 393 renal, 7.61% (active); in the assay on SF-268 CNS it was -73.2% (active). In addition, the growth in the assay with SF-295 CNS is 43.4%; in the assay on SF-539 CNS it was -70.3% (active); in the assay on UACC-257 melanoma it was -60.8% (active); in the assay with M14 melanoma, -72.6% (active).
